The structures appear in SMILES notation. Records with an inconclusive call do not appear. Activity calls are given as the source filed them. Calls come from the whole dose curve; as a rule, active = well fitted inhibition curve with a large enough effect in the repeat runs; inconclusive = weak or mixed curves, or effect the other way; inactive = no such curve, though single readings can be large or run the other way.
% is set by controls: 0 for no effect and ±100 for the full control effect.

This assay deals with Nuclear receptor ROR-gamma (Homo sapiens) (UniProt P51449). The assay can be described thus: qHTS assay to identify small molecule antagonists of the retinoid-related orphan receptor gamma (ROR-gamma) signaling pathway (AID 1159521;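 note: CHO cells with doxycycline inducible ROR-gamma driving an RORE luciferase reporter; top concentration of the series differs between compounds; nearly all actives have a fitted effect of over 50% in size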). As to conditions: Tet-on RORgamma CHO cells, RORE-luciferase, 16 h; series mostly up to 92.4 µM; activity change, negative = inhibition: at the top concentration. An outline of the steps:
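CHO Tet-on RORγ, RORE-luc reporter. Cpd 2 h pre-incubation, then dox hyclate 1 uM final, 16 h, 37 C/5% CO2. ONE-Glo luminescence; decrease = antagonist.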
Background: qHTS replaces the single test concentration by a dilution series.
`Nc1cc(C(Cl)=C(Cl)Cl)c(S(N)(=O)=O)cc1S(N)(=O)=O`: the “activity change, negative = inhibition” value is 45.7% [at 42.5 µM] (inactive).

Consider `CCCCOCC(C)OCC(C)O` (stereo unspecified), for which the “activity change, negative = inhibition” value is -14.1% (inactive).

`CC(C)=CC(=O)O`: the “activity change, negative = inhibition” value was 12.4% (inactive).

As to `CN(C)CCOC(c1ccc(Cl)cc1)c1ccccn1` (stereo unspecified), the “activity change, negative = inhibition” value is -8.7% [at 42.5 µM] (inactive).

As to `Cc1ccc(N)cc1[N+](=O)[O-]`, the “activity change, negative = inhibition” value is 21.6% (inactive).

In the case of `Cc1nccn1CC1CCc2c(c3ccccc3n2C)C1=O` (stereo unspecified), the “activity change, negative = inhibition” value was -24.6% [at 42.5 µM] (inactive).

As to `C=C(C)C(=O)OCCC(C)OC(=O)C(=C)C` (stereo unspecified), the “activity change, negative = inhibition” value was 6.11% (inactive).

Regarding `CCCCCCCCCCCCCCCCCCOCC(O)CO` (stereo unspecified), the “activity change, negative = inhibition” value was -0.0219% [at 42.5 µM] (inactive).

Regarding `Cc1ccccc1C(=O)O`, the “activity change, negative = inhibition” value is 1.63% (inactive).

As to `CCN(CC)C(=O)c1ccc(O)c(OC)c1`, the “activity change, negative = inhibition” value is -14% [at 42.5 µM] (inactive).

`C#CC(C)(O)CC(C)C` (stereo unspecified): the “activity change, negative = inhibition” value is 13% (inactive).

On to `CCCCCCCCC=O`, for which the “activity change, negative = inhibition” value was 9.27% (inactive).

With `CO`, the “activity change, negative = inhibition” value was 9.63% (inactive).

With `C/C=C1\C(=O)C[C@H]2[C@@H]3CCC4=CC(=O)CC[C@]4(C)[C@H]3CC[C@]12C`, the “activity change, negative = inhibition” value is -12.6% [at 42.5 µM] (inactive).

As to `COc1cc(O)cc(O)c1`, the “activity change, negative = inhibition” value is 26.4% [at 42.5 µM] (inactive).

On to `Oc1cc(O)c2c(c1)O[C@H](c1ccc(O)c(O)c1)[C@H](O)C2`, for which the “activity change, negative = inhibition” value is 3.15% [at 42.5 µM] (inactive).

Consider `COc1cc(C(=O)N2CCOCC2)cc(OC)c1OC`, for which the “activity change, negative = inhibition” value is 6.62% [at 42.5 µM] (inactive).

Take `CCCCc1ccc2cccc(S(=O)(=O)O)c2c1`: the “activity change, negative = inhibition” value was -2.1% (inactive).

With `Nc1ncnc2c1ncn2Cc1c(F)cccc1Cl`, the “activity change, negative = inhibition” value is 0.0599% [at 42.5 µM] (inactive).

For `c1ccc(CCCc2ccccn2)cc1`, the “activity change, negative = inhibition” value is 51.3% (inactive).

On to `O=C(CCOCCOCCOCCOCCC(=O)Nc1c(I)cc(I)c(C(=O)O)c1I)Nc1c(I)cc(I)c(C(=O)O)c1I`, for which the “activity change, negative = inhibition” value was -1.7% [at 42.5 µM] (inactive).

With `CC1=CCC2C(C1)C2(C)C` (stereo unspecified), the “activity change, negative = inhibition” value is -8.09% (inactive).

On to `CCO[Si](C)(OCC)OCC`, for which the “activity change, negative = inhibition” value is -1.3% (inactive).

As to `CC(C)c1ccc2oc3nc(N)c(C(=O)O)cc3c(=O)c2c1`, the “activity change, negative = inhibition” value was 143% [at 42.5 µM] (inactive).

On to `N#CCN(CC#N)CCN(CC#N)CC#N`, for which the “activity change, negative = inhibition” value was 9.65% (inactive).

In the case of `Cc1c(C)n(CCN(C)C)c2ccc(C(=O)OCCN(C)C)cc12`, the “activity change, negative = inhibition” value was 3.04% [at 42.5 µM] (inactive).

The record behind these values is PubChem BioAssay (Tox21).
